Screens deposited in PubChem BioAssay by several laboratories.
This is a sample that favours compounds with a hit; in the whole collection about 1.2% have one here.
Yeast superoxide = yeast age-related superoxide inhibition as caloric restriction mimetic. S. cerevisiae aged cells, superoxide DHE fluorescence; hits give low values. 330,000 tested, 0.18% active. superoxide response (% of plate mean), % at 10 µM;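 active = superoxide response under a set limit, about three screen SD below normal, cut at about 65% in these data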;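 note: yeast aged for seven days with compound at 30 °C before DHE staining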
HDAC3 inhib = inhibitors of human histone deacetylase 3; O15379; recombinant HDAC3, fluorogenic peptide/trypsin coupled, fluorescence; inhibition, % at 8.3 µM; 320,000 tested, 0.15% active; AID 2718; in the data active = inhibition above about 26%, passing the limit was not always enough
LANA-H2B inh = blocks KSHV LANA binding to histone H2A/H2B. Q9QR71. cell-free LANA-H2A/H2B peptide, fluorescence polarization. inhibition, % (concentration not given with the values). 320,000 tested, 0.6% active; in the data active = inhibition mostly above about 10%, no sharp cut-off; inactive = mostly below about 6.7%
Target sequence (Q9QR71 whole entry, looked up): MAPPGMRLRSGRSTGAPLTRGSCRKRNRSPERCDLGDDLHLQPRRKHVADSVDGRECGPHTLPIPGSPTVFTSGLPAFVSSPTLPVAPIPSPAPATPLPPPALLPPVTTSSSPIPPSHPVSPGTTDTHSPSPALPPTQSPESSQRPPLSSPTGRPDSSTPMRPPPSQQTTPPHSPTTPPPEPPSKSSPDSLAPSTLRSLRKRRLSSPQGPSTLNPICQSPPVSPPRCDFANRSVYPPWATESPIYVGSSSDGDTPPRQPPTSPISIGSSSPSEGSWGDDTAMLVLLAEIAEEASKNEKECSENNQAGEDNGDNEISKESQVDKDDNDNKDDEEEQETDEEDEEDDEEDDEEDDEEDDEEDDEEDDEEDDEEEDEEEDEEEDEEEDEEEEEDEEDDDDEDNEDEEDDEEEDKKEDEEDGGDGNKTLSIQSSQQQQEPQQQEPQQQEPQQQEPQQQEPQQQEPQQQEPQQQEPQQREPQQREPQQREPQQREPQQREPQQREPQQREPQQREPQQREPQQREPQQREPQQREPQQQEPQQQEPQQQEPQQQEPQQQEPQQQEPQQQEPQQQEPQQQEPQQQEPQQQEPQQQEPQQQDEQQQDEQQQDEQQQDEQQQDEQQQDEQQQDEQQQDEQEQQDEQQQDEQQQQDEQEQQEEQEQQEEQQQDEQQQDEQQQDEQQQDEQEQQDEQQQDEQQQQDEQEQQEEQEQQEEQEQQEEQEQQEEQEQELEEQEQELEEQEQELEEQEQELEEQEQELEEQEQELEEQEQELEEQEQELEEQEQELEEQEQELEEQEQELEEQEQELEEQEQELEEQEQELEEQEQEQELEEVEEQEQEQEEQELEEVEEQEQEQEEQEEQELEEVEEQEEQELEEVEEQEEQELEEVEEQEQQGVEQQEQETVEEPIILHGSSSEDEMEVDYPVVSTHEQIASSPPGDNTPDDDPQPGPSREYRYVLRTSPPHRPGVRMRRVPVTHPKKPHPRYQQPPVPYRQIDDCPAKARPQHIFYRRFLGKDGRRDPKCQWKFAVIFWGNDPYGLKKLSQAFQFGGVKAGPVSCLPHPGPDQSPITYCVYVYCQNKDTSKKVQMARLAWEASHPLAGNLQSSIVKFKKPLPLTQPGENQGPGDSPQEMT
HIF act = HIF pathway transcriptional activation; U2OS HRE-luciferase reporter, luminescence; normalized: DMSO 0%, desferrioxamine 100%; activation, % at 7.5 µM (by protocol); 300,000 tested, 0.32% active;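 active = mean activation of at least 10% of the iron chelator positive control signal, with at least half of replicates also reaching 10%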
Each line names hits and unclear results; the compound was inactive in the other large screens.

COc1ccc2c(c1)c(C(C)=O)c(C)n2C	none (no result: HDAC3 inhib)
COC(=O)Nc1ccc(=O)n(Cc2c(Cl)cccc2Cl)c1	HIF act 175
O=C(NCC1CCCO1)c1sc2cc(Cl)ccc2c1Cl (stereo unspecified)	HIF act 9.9
Cc1ccc(C(=O)Oc2ccc(-c3nnco3)cc2)o1	HDAC3 inhib 100
CCOc1ccc(CC(=O)Nc2nccs2)cc1OCC	LANA-H2B inh 21
CC(C)(C)c1ccc(OCC(=O)O/N=C(\N)c2ccncc2)cc1	none
CCOc1ccc(C(=O)NCC2CCCO2)cc1OCC (stereo unspecified)	HIF act 11
O=C(C1CC12CCCC2)N1CCC(CO)(Cc2ccccc2Cl)CC1 (stereo unspecified)	LANA-H2B inh 18.8
COc1ccccc1NC(=O)C(C)N(C)CCOc1ccccc1 (stereo unspecified)	none
O=c1oc2c(-c3cccc(F)c3)cc(O)cc2s1	none
CCOC(=O)c1c(-c2ccccc2)oc2cc(CN(C)C)c(O)c(CN(C)C)c12	LANA-H2B inh 49.4, HIF act 12.2
Cc1ccccc1NC(=O)/C(=C/c1cccs1)NC(=O)c1ccco1	none
CCC(=O)c1ccc(OC(=O)C2CCN(C3=NS(=O)(=O)c4ccccc43)CC2)cc1	none (no result: LANA-H2B inh, HIF act)
COc1ccccc1CNC(=O)c1cnc2ccccn2c1=O	none
CC(OC(=O)C1COc2ccccc2O1)C(=O)N(C)c1ccccc1 (stereo unspecified)	none
COCCn1c(=NC(=O)c2ccc(S(=O)(=O)N3CCCc4ccccc43)cc2)sc2cc(S(C)(=O)=O)ccc21	HIF act 105
CN(C)N(C(=O)c1cc(-c2cccs2)nn1-c1ccccc1)C1CCS(=O)(=O)C1 (stereo unspecified)	none (no result: HDAC3 inhib, LANA-H2B inh, HIF act)
O=C(CSc1nc2c(cnn2-c2cccc(Cl)c2)c(=O)[nH]1)NCCC1=CCCCC1	Yeast superoxide 61 (no result: HIF act)
O=C(c1ccc(F)cc1F)N1CCN(S(=O)(=O)c2ccc3c(c2)OCCO3)CC1	none (no result: HIF act)
O=C(N/N=C/c1ccc(C(F)(F)F)cc1)c1ccc(O)cc1	none
O=C(CCNC(=O)c1ccc(Br)cc1)NCCCSc1ccccc1	none
OC(CNCCC1C=Nc2ccccc21)Cn1c2ccc(Cl)cc2c2cc(Cl)ccc21 (stereo unspecified)	HDAC3 inhib 46
O=[N+]([O-])c1cccc(/C=C/c2ccncc2)c1	none
COc1ccccc1NC(=S)N1CCN(C(=O)c2ccco2)CC1	LANA-H2B inh 15.8
CSc1nc(-c2ccccc2)cn1-c1ccc(NC(C)=O)cc1	LANA-H2B inh 36.6
COc1ccccc1/C=C/C(=O)OCC(=O)c1cc(C)n(C)c1C	LANA-H2B inh active (no result: HIF act)
Cc1ccc(S(=O)(=O)NCCCNS(C)(=O)=O)cc1	none
CC(Nc1nc(-c2ccc3c(c2)NC(=O)CO3)cs1)c1ccccc1 (stereo unspecified)	HDAC3 inhib 36
C=CCC[C@@H](Cc1ccc(F)cc1)C(=O)OC[C@@H](Cc1c[nH]c2ccccc12)NC(=O)[C@H](CC=C)CC(=O)N[C@H](CO)Cc1ccccc1	none (no result: HIF act)
Cc1ccc(OCc2nnc(SCC(=O)CC(=O)Nc3ccccc3)o2)cc1	LANA-H2B inh 17.3
Cc1ccccc1OCCSc1nc2ncnc(N)c2[nH]1	none
Cn1c(N)c(C(c2ccccc2)c2c(N)n(C)c(=O)n(C)c2=O)c(=O)n(C)c1=O	LANA-H2B inh 29.0
COC(=O)[C@]1(Cc2ccccc2)N[C@H](CN(C)C(=O)C2CCCCC2)[C@@H]2C(=O)N(C)C(=O)[C@@H]21	none (no result: HDAC3 inhib, LANA-H2B inh, HIF act)
Cc1ccc(NC(=O)CN(C)C(=O)COC(=O)c2nc3nccc(C)n3n2)cc1	none (no result: HIF act)
O=C(NCC1CCCCC1)c1cccc(S(=O)(=O)N2CCCC2)c1	none (no result: HIF act)
CC(=O)c1cccc(NS(=O)(=O)c2ccc(-c3cc(C)no3)s2)c1	HIF act 44
COc1ccc(NC(=O)CC(C)c2ccccc2)cc1S(=O)(=O)N1CCOCC1 (stereo unspecified)	none (no result: HIF act)
NC(=O)c1sc2nccc(Nc3ccccc3)c2c1N	HIF act 10.5
COc1ccc(C(CNC(=O)c2cccc(S(=O)(=O)N3CCOCC3)c2)N2CCCC2)cc1 (stereo unspecified)	LANA-H2B inh 11 (no result: HIF act)
CC(C)C[C@H](NC(=O)c1nc[nH]c1C(=O)NCC(=O)OC(C)(C)C)C(=O)OCc1ccccc1	none
CCOC(=O)C1CCCN(C(=O)c2cc(CN3C(=O)c4ccccc4C3=O)ccc2OC)C1 (stereo unspecified)	LANA-H2B inh 27.8
CCN(CC)S(=O)(=O)c1cccc(C(=O)N/N=C(\C)c2ccc(O)cc2O)c1	HIF act 12.8
CC1CCC2(CC1)NC(=O)N(CC(=O)Nc1ccc(F)cc1)C2=O (stereo unspecified)	LANA-H2B inh 37.8 (no result: HIF act)
CCCC(=O)n1nc(-c2ccc(Cl)cc2)nc1SC	HDAC3 inhib 32.0
CCC(CO)[n+]1c(C)cc(/C=C2\Sc3ccccc3N2Cc2ccccc2)cc1C (stereo unspecified)	HDAC3 inhib 26 (no result: HIF act)
Cc1cc(Br)cc(/C=N/NC(=O)c2ccc3c(c2)OCO3)c1O	HIF act 13.1
CCOc1cc2c3c(c1)C(C)=CC(C)(C)N3C(=O)C2=O	LANA-H2B inh 13 (no result: HDAC3 inhib)
Cc1ccc(NC(=S)N2CCC(O)CC2)c(C)c1	none
Cc1ccc(-n2sc3ccccc3c2=O)cc1S(=O)(=O)N1CCCCC1	HDAC3 inhib 39 (no result: HIF act)
O=[N+]([O-])c1ccc(S(=O)(=O)NNC(=S)NCCc2ccccc2)cc1	none
CC(C)(C)OC(=O)C[C@@H]1C/C=C\C[C@H](CC(=O)N[C@H](CO)Cc2ccccc2)C(=O)N[C@H](Cc2ccccc2)COC1=O	none (no result: HIF act)
CCN(CC)c1ccc2c(Cl)c(Br)c(=O)oc2c1	HIF act 14
COc1ccc(C2(C)NC(=O)N(CC(=O)NC3CCCC3)C2=O)cc1OC (stereo unspecified)	none (no result: HIF act)
CCN1C(=O)[C@@H]2[C@@H](c3ccc(SC4CCCCC4)c(OC)c3)N3CCC[C@@]3(C(=O)OC)[C@@H]2C1=O	none (no result: HIF act)
Cc1oc2c(cc(NS(=O)(=O)c3ccc(F)cc3)c3ccccc32)c1C(=O)O	none
COc1ccc(Nc2cc(Nc3ccccc3)ncn2)cc1	none
COc1ccc(/C=N/Nc2nnc(-c3ncc[nH]3)c3ccccc23)cc1	none
COc1ccccc1C(=O)NCC(c1cccs1)N1CCc2ccccc21 (stereo unspecified)	none
O=C(CN(Cc1ccccc1)S(=O)(=O)c1ccc(Cl)cc1)NCC1CCCO1 (stereo unspecified)	LANA-H2B inh 14
CCN(C[C@H]1N[C@@](CC)(C(=O)OC)[C@H]2C(=O)N(Cc3ccccc3)C(=O)[C@@H]12)C(=O)Nc1ccc(OC)cc1	none (no result: HIF act)
Cc1nnc(SCC(=O)NC2CCCCC2)n(N)c1=O	none
CC[C@@](C)(NS(=O)(=O)OCC(Cl)(Cl)Cl)c1ccccc1	none
CC(C)NC(=O)Cn1c(SCC(=O)N2CCCc3ccccc32)nc2ccccc21	none
Cc1cc(C(=O)NC(CC(C)C)C(=O)O)cc(C)c1[N+](=O)[O-] (stereo unspecified)	LANA-H2B inh 25.1
CC(C)(C)OC(=O)C[C@H]1C/C=C\C[C@@H](CC(=O)N(CCO)Cc2ccccc2)C(=O)NC[C@@H](c2ccccc2)OC1=O	none (no result: HIF act)
Oc1ccc2ccccc2c1/C=N/Nc1nnc(-c2ncc[nH]2)c2ccccc12	HIF act 81.6
Cc1ccc(S(=O)(=O)NNC(=O)C(=O)NNS(=O)(=O)c2ccc(C)cc2)cc1	none
COC(=O)CCCCCN1C(=O)/C(=C\c2ccncc2)SC1=S	none
CCC(=O)n1nc(-c2ccc(Cl)cc2)nc1SC	none
COc1cccc(/C=N/n2nnnc2N)c1OCC#N	none
